Results on 40 molecules are retold here after PubChem BioAssay (NCATS).

The structures appear in SMILES notation.

A short description of this experiment: qHTS profiling of the MIPE4 collection as inhibitors of Plasmodium falciparum (3D7) proliferation (AID 743344).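 Also: scaled between DMSO vehicle wells and 0.29 µM artemisinin as full inhibition.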 Particulars: P. falciparum 3D7 in erythrocytes, SYBR Green DNA fluorescence, 72 h; at 28.5 µM unless noted. From the text: Plasmodium falciparum is a virulent malarial parasite that kills 1-2 million people worldwide each year. Transmitted by mosquitoes, the sporozoite form of the parasite enters the blood stream to infect hepatocytes, where they become merozoites that infect red blood cells (erythrocytes). Within erythrocytes, merozoites begin a […] cycle of growth and division, after which the parasite is released to infect new red blood cells. Gametocytes, which form within erythrocytes as well, circulate in the bloodstream and are ingested by the mosquito, thereby completing the life cycle. To profile malarial isolates for differential chemical responses and to identify inhibitors of malarial growth, an assay that measures P. falciparum growth and replication within erythrocytes was employed. This assay uses a DNA binding fluorescent dye (SYBR Green) to detect parasite DNA following cell lysis. Because mature erythrocytes lack DNA, only Plasmodium-derived DNA is detected.
The SYBR Green viability assay was adapted from a method described previously (Plouffe et al., 2008). For screening 3 ul culture medium was dispensed into 1536 well black clear bottom plates (Aurora Biotechnologies) using a Multidrop Combi (Thermo Fisher Scientific Inc.), 23 nL compounds in DMSO were added by a pin tool (Kalypsys), and 5 ul of erythrocytes infected with P. falciparum (0.3% parasitemia, 2.5% hematocrit final concentration) were added. The plates were incubated at 37 C in a humidified incubator in 5% CO2 for 72 h, and 2 ul lysis buffer (20 mM Tris HCl, 10 mM EDTA, 0.16% saponin, 1.6% triton X, 10X SYBR Green I supplied as 10,000X […] by Invitrogen) was added to each well. The plates were mixed for 25 sec with gentle shaking and incubated overnight at room temperature in the dark. The following morning, fluorescence intensity at 485(14) nm excitation and 535(25) nm emission wavelengths was measured on an EnVision (Perkin Elmer) plate reader. Plate reads were normalized relative to the control inhibitor (0.29 uM artemisinin) and vehicle (DMSO) wells present on each plate and then corrected by an algorithm using vehicle-only control plates at the beginning and end of the compound plate stack.
Molecule `O=C(O)c1cn(C2CC2)c2cc(N3CCNCC3)c(F)cc2c1=O` showed a parasite growth, % of DMSO control of 75.2%.

Regarding `NC(=O)c1cccnc1`, the parasite growth, % of DMSO control was 98.2%.

In turn, `O=C(N[C@H](CO)[C@H](O)c1ccc([N+](=O)[O-])cc1)C(Cl)Cl` had a parasite growth, % of DMSO control of 94.4%.

In turn, `NC(N)=NC(N)=NCCc1ccccc1` came in with a parasite growth, % of DMSO control of 21.2%.

Turning to `Cc1nnc(C(=O)NC(C)(C)c2nc(C(=O)NCc3ccc(F)cc3)c(O)c(=O)n2C)o1`, the parasite growth, % of DMSO control is 83.6%.

Molecule `N[C@@H](C(=O)N[C@@H]1C(=O)N2C(C(=O)O)=C(Cl)CS[C@H]12)c1ccccc1` had a parasite growth, % of DMSO control of 80.9%.

`CCCCS(=N)(=O)CCC(N)C(=O)O` (stereo not given) showed a parasite growth, % of DMSO control of 102%.

`COCCCOc1cc(C[C@@H](C[C@H](N)[C@@H](O)C[C@H](C(=O)NCC(C)(C)C(N)=O)C(C)C)C(C)C)ccc1OC` registered a parasite growth, % of DMSO control of 40.6%.

As for `O=C(O)CSCC(=O)NC1CCSC1=O` (stereo not given), the parasite growth, % of DMSO control was found to be 102%.

As for `O=S(=O)(O)CCS`, the parasite growth, % of DMSO control was 87.9%.

`CN(CCOc1ccc(CC2SC(=O)NC2=O)cc1)c1ccccn1` (stereo not given) displayed a parasite growth, % of DMSO control of 98.7%.

Turning to `CCOc1cc(N)c(Cl)cc1C(=O)NCC1CN(Cc2ccc(F)cc2)CCO1` (stereo not given), the parasite growth, % of DMSO control is 105%.

For `CC(N)C12CC3CC(CC(C3)C1)C2` (stereo not given), the parasite growth, % of DMSO control was determined as 76.2%.

With `Cc1noc(NS(=O)(=O)c2ccc(N)cc2)c1C`, the parasite growth, % of DMSO control was 96.2%.

Molecule `CN1CCN(c2c(F)cc3c(=O)c(C(=O)O)cn4c3c2OCN4C)CC1` had a parasite growth, % of DMSO control of 90.8%.

On to `N=C(N)c1ccc(OCCCCCOc2ccc(C(=N)N)cc2)cc1`, for which the parasite growth, % of DMSO control is 5.02%.

`COC(=O)Nc1nc2ccc(Sc3ccccc3)cc2[nH]1` returned a parasite growth, % of DMSO control of 75.4%.

Consider `CCn1cc(C(=O)O)c(=O)c2cc(F)c(N3CCN(C)CC3)cc21`, for which the parasite growth, % of DMSO control worked out at 206%.

As for `NC1(c2ccc(-c3nc4ccn5c(=O)[nH]nc5c4cc3-c3ccccc3)cc2)CCC1`, the parasite growth, % of DMSO control was found to be 5.65%.

With `CN(C)CCc1c[nH]c2ccc(CS(=O)(=O)N3CCCC3)cc12`, the parasite growth, % of DMSO control is 94.3%.

In turn, `CNC(=O)c1cc(Oc2ccc(NC(=O)Nc3ccc(Cl)c(C(F)(F)F)c3)cc2)ccn1` came in with a parasite growth, % of DMSO control of 15.4%.

Consider `CCOC(=O)c1ccc(OC(=O)CCCCCN=C(N)N)cc1`, for which the parasite growth, % of DMSO control was 93%.

Turning to `CCCCOc1ccc(CC(=O)NO)cc1`, the parasite growth, % of DMSO control came to 11.6%.

On to `CCN1CCCC1CNC(=O)c1cc(S(N)(=O)=O)ccc1OC` (stereo not given), for which the parasite growth, % of DMSO control was 101%.

For `O=c1oc2c(O)c(O)cc3c(=O)oc4c(O)c(O)cc1c4c23`, the parasite growth, % of DMSO control was determined as 4.91%.

Molecule `CCC(C)(C)c1ccc(CC(C)CN2C[C@@H](C)O[C@@H](C)C2)cc1` (stereo not given in full) yielded a parasite growth, % of DMSO control of 17.4%.

With `COc1ccc(C(=O)CC(=O)c2ccc(C(C)(C)C)cc2)cc1`, the parasite growth, % of DMSO control is 9.04%.

As for `CC(C)(Sc1cc(C(C)(C)C)c(O)c(C(C)(C)C)c1)Sc1cc(C(C)(C)C)c(O)c(C(C)(C)C)c1`, the parasite growth, % of DMSO control was 23.4%.

`CC(C)C1CCC(C(=O)N[C@H](Cc2ccccc2)C(=O)O)CC1` (stereo not given in full): the parasite growth, % of DMSO control was 87.2%.

`COc1c(N2CCNC(C)C2)c(F)cc2c(=O)c(C(=O)O)cn(C3CC3)c12` (stereo not given) came in with a parasite growth, % of DMSO control of 17.5%.

With `CC(C(=O)O)c1ccc2c(c1)CC(=O)c1ccccc1S2` (stereo not given), the parasite growth, % of DMSO control amounted to 69.8%.

In the case of `Cc1cccc(Nc2ccncc2S(=O)(=O)NC(=O)NC(C)C)c1`, the parasite growth, % of DMSO control is 93.3%.

For `CC(C)OC(=O)C(C(=O)OC(C)C)=C1SC=CS1`, the parasite growth, % of DMSO control was found to be 89%.

On to `CCN(CC)CCn1c(=O)c(Cc2ccc(OC)cc2)nc2ccccc21`, for which the parasite growth, % of DMSO control is 206%.

Regarding `CC(C)(C)NC(=O)[C@H]1CC[C@H]2[C@@H]3CC[C@H]4NC(=O)C=C[C@]4(C)[C@H]3CC[C@]12C`, the parasite growth, % of DMSO control was determined as 60.2%.

As for `CNNCc1ccc(C(=O)NC(C)C)cc1`, the parasite growth, % of DMSO control came to 72.9%.

`Nc1nc(=S)c2[nH]cnc2[nH]1` showed a parasite growth, % of DMSO control of 93.4%.

Consider `CCC(=O)O[C@]1(C(=O)CCl)[C@@H](C)C[C@H]2[C@@H]3CCC4=CC(=O)C=C[C@]4(C)[C@@]3(F)[C@@H](O)C[C@@]21C`, for which the parasite growth, % of DMSO control is 6.83%.

For the molecule `CC(C)(C)C(=O)OCOP(=O)(COCCn1cnc2c(N)ncnc21)OCOC(=O)C(C)(C)C`, the parasite growth, % of DMSO control came out at 68.2%.

The molecule `C[C@]12C=CC(=O)C=C1CC[C@@H]1[C@@H]2C(=O)C[C@@]2(C)[C@H]1CC[C@]2(O)C(=O)CO` registered a parasite growth, % of DMSO control of 93.3% [at 9.64 µM].
